Rab9 prom act – qHTS Assay for Rab9 Promoter Activators | Huh7 Rab9 promoter-luciferase reporter, luminescence, 24 h | Potency, µM (doses to about 9.22 µM), most hits filed as activators | 2.8% of 320,000 active; note: nearly all actives have a fitted effect of over 60% in size
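Measured in stably transfected Huh7 cells bearing a Rab9 promoter–luciferase construct: 24 h compound treatment at 37 °C, followed by luminescence detection.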
NPC1 prom act – qHTS Assay for NPC1 Promoter Activators | AID 485313, 2010 | Potency, µM (doses to about 9.22 µM), hits mostly activators | Huh7 NPC1 promoter luciferase reporter, 24 h | 2.4% of 320,000 active; note: nearly all actives have a fitted effect of over 60% in size
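Stable NPC1-promoter luciferase Huh7 line; cpd (DMSO) 24 h, 37 °C, 5% CO2; Amplite luciferase reagent 10 min RT; luminescence readout. qHTS format.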
ELG1 genotox – qHTS screen for small molecules that induce genotoxicity in human embryonic kidney (HEK293T) cells expressing luciferase-tagged ELG1; HEK293T ELG1-luciferase reporter, luminescence, 16 h; Potency, µM (series often up to 46 µM), hits mostly activators; 1.3% of 330,000 active; AID 504466, 2011; note: nearly all actives have a fitted effect of over 60% in size
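After overnight (16 hr) compound treatment at 37 °C, ELG1-luciferase HEK293T cells were lysed with ONE-Glo; luminescence quantified 30 min later at room temperature.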
FLuc modulator – qHTS profiling assay for firefly luciferase inhibitor/activator using purifed enzyme and Km concentrations of substrates (counterscreen for miR-21 project); Luciferin 4-monooxygenase (Photinus pyralis), P08659; purified FLuc, Km substrates, luminescence inhibition; Potency, µM (top dose mostly 57.5 µM), usual class: inhibitors; 6.9% of 360,000 active; note: nearly all actives have a fitted effect of over 55% in size
Target sequence (P08659 whole entry, looked up): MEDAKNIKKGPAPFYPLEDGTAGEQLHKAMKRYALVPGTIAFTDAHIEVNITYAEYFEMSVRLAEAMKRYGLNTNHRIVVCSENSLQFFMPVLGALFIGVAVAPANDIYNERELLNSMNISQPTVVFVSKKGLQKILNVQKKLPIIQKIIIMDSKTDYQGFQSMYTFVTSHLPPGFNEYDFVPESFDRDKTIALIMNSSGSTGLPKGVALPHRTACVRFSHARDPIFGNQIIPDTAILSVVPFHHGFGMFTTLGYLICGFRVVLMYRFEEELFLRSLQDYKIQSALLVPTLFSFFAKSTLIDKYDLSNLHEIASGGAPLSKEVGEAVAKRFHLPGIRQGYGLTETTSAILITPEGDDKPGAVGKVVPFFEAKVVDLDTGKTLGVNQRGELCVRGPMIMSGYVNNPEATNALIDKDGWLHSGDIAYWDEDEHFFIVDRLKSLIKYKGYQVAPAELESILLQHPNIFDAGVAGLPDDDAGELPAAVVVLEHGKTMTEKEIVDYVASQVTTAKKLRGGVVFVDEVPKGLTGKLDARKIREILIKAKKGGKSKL
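Purified P. pyralis luciferase, 10 nM final, with Km-level 10 uM D-luciferin and 10 uM ATP in 50 mM Tris acetate pH 7.5, 10 mM Mg acetate, 0.01% Tween-20, 0.05% BSA; 6-point qHTS titration about 60 µM downward; luminescence read.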
SMN2 splice enh – qHTS Assay for Enhancers of SMN2 Splice Variant Expression; Potency, µM (series often up to 46.1 µM), most hits filed as activators; HEK293 SMN2-luciferase splicing reporter, luminescence, 30-36 h; 2.8% of 210,000 active; note: nearly all actives have a fitted effect of over 55% in size
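HEK293 cells carry an SMN2 […]–luciferase reporter in which exon 7 inclusion puts luciferase in frame. Cells were plated 10-12 h before compound addition, then incubated 30-36 h at 37C. ONE-Glo luminescence was read; sodium butyrate at 4.5 mM final served as control.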
Large screens that a line does not name were inactive. Most compounds without a hit are left out; they make up all but 7.5% or so of the library. Calls come from the whole dose curve; as a rule, active = well fitted curve in the direction sought with a large enough effect; inconclusive = small, poorly fitted or top-dose-only effect, or another doubt; inactive = no such curve, though single readings can be large; an effect the other way counts as inactive or inconclusive.

CSCCCNC(=S)Nc1ccc(N2CCOCC2)cc1N1CCOCC1	none
Oc1cccc2ccc(/C=C/c3ccccc3Br)nc12	Rab9 prom act inconclusive, NPC1 prom act 3.55µM, ELG1 genotox inconclusive, FLuc modulator 3.38µM (no result: SMN2 splice enh)
O=C(CNC(=S)NC(=O)C1CCCCC1)c1ccccc1	Rab9 prom act inconclusive, ELG1 genotox inconclusive, FLuc modulator 12µM, SMN2 splice enh inconclusive
COc1ccccc1N1CCN(/N=C/c2cc(OC)c(OC)c(OC)c2)CC1	none
COC(=O)C(Cc1ccc(O)cc1)NC(=O)c1ccccc1 (configuration not stated)	FLuc modulator 19µM
COc1ccc(/C=N/NC(N)=S)cc1OC(=O)c1cccc2ccccc12	FLuc modulator 6µM
CC(C)CN(/C=N/c1sc2c(c1C#N)CCCCC2)CC(C)C	none
COc1cc2c(c(OC)c1OC)C(=O)CC2	none (no result: SMN2 splice enh)
Cc1ccc(-n2[nH]c(C)c(C=Nc3ccc4[nH]c(=O)[nH]c4c3)c2=O)cc1	FLuc modulator inconclusive
Cc1ccc(NC(=O)CSc2nccn2C2CCCC2)cc1	none (no result: Rab9 prom act, NPC1 prom act, ELG1 genotox, SMN2 splice enh)
CC12COC3(C(=O)N4CCN(c5ccccn5)CC4)CC1CCC32C (configuration not stated)	none (no result: SMN2 splice enh)
CCCC(C(=O)O)n1c(O)c(C=C2N=c3ccccc3=N2)sc1=S (configuration not stated)	FLuc modulator inconclusive (no result: SMN2 splice enh)
COc1ccc(CC(=O)OCC(=O)Nc2ccc3c(c2)OCO3)cc1OC	none
Cc1occc1C(=O)Nc1ccc2c(c1)CCC2	Rab9 prom act 3.98µM, NPC1 prom act 3.55µM, ELG1 genotox 18.4µM, FLuc modulator 9.53µM, SMN2 splice enh 11.2µM
COc1ccc(/C=C/c2ccncc2)cc1	Rab9 prom act 2.8µM, NPC1 prom act 3.5µM, ELG1 genotox inconclusive, FLuc modulator 12µM, SMN2 splice enh inconclusive
Cn1ncc(Cl)c1C(=O)Nc1ccc2c(c1)CCC2	Rab9 prom act inconclusive, FLuc modulator inconclusive (no result: SMN2 splice enh)
CC(=O)c1ccc(NC(=O)c2ccccc2-c2ccccc2C(=O)O)cc1	none (no result: SMN2 splice enh)
CCOc1cc(/C=C2\SC(=S)N(NC(=O)c3cccnc3)C2=O)ccc1O	FLuc modulator 27µM
COc1ccc(OCCSc2ncnc3nc[nH]c23)cc1	Rab9 prom act inconclusive, NPC1 prom act inconclusive, ELG1 genotox inconclusive, FLuc modulator 17µM
COc1ccc([N+](=O)[O-])cc1NC(=O)c1csc(C)c1	FLuc modulator 2.69µM (no result: SMN2 splice enh)
CCOC(=O)c1sc(NC(=O)c2ccc3ncsc3c2)nc1C	ELG1 genotox 2.31µM, FLuc modulator 0.953µM, SMN2 splice enh 2.82µM
COc1cc2c(C(=O)NCc3ccc4c(c3)OCO4)cn(C)c(=O)c2cc1OC	none
O=c1c(-c2ccc(F)cc2)coc2cc(O)ccc12	Rab9 prom act 3.5µM, NPC1 prom act 3.2µM, ELG1 genotox inconclusive, FLuc modulator 13µM
CCc1ccc(C(=O)NNC(=O)c2n[nH]c(=O)c3ccccc23)cc1	FLuc modulator inconclusive (no result: SMN2 splice enh)
COc1ccc(-c2cn3nc(SCC(=O)Nc4ccc(C)c(Cl)c4)ccc3n2)cc1	FLuc modulator 2.69µM (no result: Rab9 prom act, NPC1 prom act, ELG1 genotox, SMN2 splice enh)
Cc1oc(CC(C)C)cc1C(=O)Nc1ccc(C(=O)O)cc1	NPC1 prom act inconclusive, FLuc modulator 12µM
CCc1ccc(N=c2c([N+](=O)[O-])nn(-c3ccc4c(c3)OCCO4)n2O)cc1	Rab9 prom act inconclusive, FLuc modulator inconclusive (no result: SMN2 splice enh)
COc1ccccc1/C=C/C(=O)NCCc1ccccn1	Rab9 prom act 2.82µM, NPC1 prom act inconclusive, ELG1 genotox inconclusive, FLuc modulator 13.5µM (no result: SMN2 splice enh)
O=C(CSC1=NCCS1)Nc1ccc(F)cc1	none (no result: SMN2 splice enh)
COc1ncnc2c1oc1ccccc12	ELG1 genotox inconclusive, FLuc modulator 12µM (no result: SMN2 splice enh)
COc1ccccc1/C=C/C(C)=O	none
COC(=O)c1oc2c(c1C)C(=O)CCC2	none (no result: SMN2 splice enh)
Cc1ccnc(NC(=O)c2cccs2)c1	Rab9 prom act 2.24µM, NPC1 prom act 3.55µM, ELG1 genotox inconclusive, FLuc modulator 15.1µM, SMN2 splice enh inconclusive
COc1ccc(/C(N)=N/OC(=O)C2CCC(=O)N2S(=O)(=O)c2ccc(C)cc2)cc1 (configuration not stated)	none
COc1ccc(Cl)cc1NC(=O)CSc1nc2sccc2c(=O)[nH]1	FLuc modulator inconclusive (no result: SMN2 splice enh)
COc1ccc(NC(=O)C(=O)c2cn(CC(=O)N3CCCC3)c3ccccc23)c(OC)c1	Rab9 prom act inconclusive, NPC1 prom act inconclusive, ELG1 genotox inconclusive, FLuc modulator 4.8µM (no result: SMN2 splice enh)
COc1ccc2cnn(CCOc3ccccc3)c(=O)c2c1OC	Rab9 prom act 0.562µM, NPC1 prom act 0.794µM, ELG1 genotox inconclusive, FLuc modulator 4.78µM, SMN2 splice enh 11.2µM
Cc1c(Cc2ccccc2)sc(NC(=O)c2ccco2)c1C(N)=O	FLuc modulator 7.6µM
COc1cccc2cc(C(=O)NCCC3=CCCCC3)c(=O)oc12	FLuc modulator inconclusive
Cc1occc1C(=O)N/N=C/c1ccccn1	Rab9 prom act inconclusive, ELG1 genotox inconclusive, FLuc modulator inconclusive (no result: SMN2 splice enh)
CCn1c(SCC(N)=O)nnc1-c1cc2c(C)nn(-c3ccccc3)c2s1	FLuc modulator 15µM
CC(C)OC(=O)c1ccc(NC(=O)c2ccccc2)cc1	Rab9 prom act inconclusive, NPC1 prom act 4µM, FLuc modulator 15µM, SMN2 splice enh 13µM
CC(=O)Nc1ccc(C(=O)CSc2nnc3ccc4ccccc4n23)cc1	none (no result: Rab9 prom act, NPC1 prom act, ELG1 genotox, SMN2 splice enh)
CSc1nncn1/N=C/c1ccc2c(c1)OCO2	none
C(=C\c1ccc(/C=C/c2ccccc2)nn1)/c1ccccc1	FLuc modulator inconclusive (no result: SMN2 splice enh)
CCCSc1nsc(NC(=O)Nc2ccc(F)cc2F)n1	NPC1 prom act inconclusive, FLuc modulator inconclusive (no result: SMN2 splice enh)
O=C(O)C1Nc2c(cccc2C(F)(F)F)C2C=CCC12 (configuration not stated)	none (no result: SMN2 splice enh)
COc1ccc(-c2nnc(-c3ccccc3)o2)cc1OC	Rab9 prom act 1.78µM, NPC1 prom act 2.24µM, ELG1 genotox inconclusive, FLuc modulator 8.49µM (no result: SMN2 splice enh)
COc1ccc(NC(=O)Nc2ccc3oc(C)nc3c2)cc1	Rab9 prom act inconclusive, ELG1 genotox inconclusive, FLuc modulator 12µM (no result: SMN2 splice enh)
COc1ccc(C2C=C(c3ccc(Br)cc3)Nc3nnnn32)c(OC)c1 (configuration not stated)	none (no result: Rab9 prom act, NPC1 prom act, ELG1 genotox, SMN2 splice enh)
O=C(NCc1ccc(F)cc1)c1cnn2ccccc12	Rab9 prom act 2µM, NPC1 prom act 3.16µM, ELG1 genotox inconclusive, FLuc modulator 12µM, SMN2 splice enh 12.6µM
CCOC(=O)N1CCC(N2CCN(Cc3ccc(C)o3)C(CCO)C2)CC1 (configuration not stated)	none (no result: SMN2 splice enh)
Cc1ccc(CNc2ccc3c(c2)ncn3C)cc1	Rab9 prom act 2µM, NPC1 prom act 3.16µM, ELG1 genotox 8.2µM, FLuc modulator 12µM, SMN2 splice enh 17.8µM
O=C(NCC(c1cccs1)N1CCOCC1)c1cccnc1 (configuration not stated)	none (no result: SMN2 splice enh)
CC(=O)Nc1cccc(-c2cn3ccc(C)cc3n2)c1	Rab9 prom act 1.58µM, NPC1 prom act 3.16µM, ELG1 genotox inconclusive, FLuc modulator 4.26µM (no result: SMN2 splice enh)
